# Experimental data from PubChem BioAssay AID686971 (National Center for Advancing Translational Sciences (NCATS), 2013).
# Out of some 360,000 compounds screened, about 7,500 (2.1%) were called active. Roughly 8% stayed inconclusive and do not appear here. For the sample, actives were picked, then their nearest neighbours and some compounds at random. Values without a mark were called inactive. Calls come from the whole dose curve; as a rule, active = well fitted cell-killing curve with a large enough effect; inconclusive = small, poorly fitted or top-dose-only effect, or effect the other way, or another doubt; inactive = no such curve, though single readings can be large or run the other way.
# Test: qHTS for induction of synthetic lethality in tumor cells producing 2HG: qHTS for the HT-1080-IDH1KD cell line;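 for activity, negative = toxicity: 0% = DMSO wells and -100% = cell-free medium wells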
# Details: HT-1080 IDH1 knockdown viability, ATP luminescence, 48 h; series mostly up to 46.1 µM; activity, negative = toxicity: at the top concentration
# Summary of the method: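 Cytotoxicity counter-line: IDH1KD HT-1080, 48 h, CellTiter-Glo. Curves classed by r2, magnitude and activity.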
# Potency is the fitted concentration of half-maximal effect.
Compound,"activity, negative = toxicity",Potency
Cc1ccccc1C(=O)N1CCN(c2ccc(NC(=O)c3cccs3)cc2)CC1,-0.779%,–
O=S1(=O)CC(N2CCC(Cc3ccccc3)CC2)CN1Cc1ccccc1 (centres undefined),-9.53%,–
COc1ccc(CN2C(=O)C(CC(=O)NC3CCCCC3)CC(C(=O)N3CCOCC3)=C2C)cc1 (centres undefined),-3.06%,–
Cc1nn(-c2ccccc2)c(Cl)c1/C=N/NC(=O)c1nn(C)cc1[N+](=O)[O-],-29.8%,–
O=C(Oc1ccc(-c2nc(-c3ccccn3)no2)cc1)c1ccccc1,–,2.31 µM (active)
CCCCCC(=O)N1C[C@H](O)[C@@H](n2cc(COC(=O)c3ccccc3)nn2)C[C@@H]1c1ccc(C)cc1,-9.31%,–
O=C(NN=Cc1ccccc1O)NN=Cc1ccccc1O,–,8.2 µM (active)
CCOC(=O)C1=C(C)Nc2nc3ccccc3n2C1c1cccs1 (centres undefined),-13%,–
COc1cc(C=NNC(=O)c2cccnc2)ccc1OC(=O)c1ccccc1F,6.24%,–
Cc1ccc(-c2cc(=O)c3ccc(F)cc3[nH]2)cc1,-3.06%,–
COc1ccccc1CCNS(=O)(=O)c1cn(C)nc1C,-0.537%,–
O=C(N/N=C/c1ccccc1O)C1CCCC1,–,23.1 µM (active)
CC[C@]1(O)C[C@@H]2CN(CCc3c([nH]c4ccccc34)[C@@](C(=O)OC)(c3cc4c(cc3OC)N(C)[C@H]3[C@@](O)(C(=O)OC)[C@H](OC(C)=O)[C@]5(CC)C=CCN6CC[C@]43[C@@H]65)C2)C1,–,0.0366 µM (active)
CCc1nc2ccc(C(=O)Nc3cc(-c4ccccc4)ccc3OC)cn2c1N(CC)CC(=O)N(C)C,-21.6%,–
CN(c1ccccc1)S(=O)(=O)c1cc(C(=O)Nc2nc3ccccc3[nH]2)ccc1Cl,-26.3%,–
Cc1[nH]c2ccccc2c1C(=O)CSCC(=O)O,2.2%,–
COC(=O)[C@@]1(Cc2ccc(F)cc2)[C@H]2c3cc(C(=O)N(C)C)n(CCc4c[nH]c5ccc(OC)cc45)c3C[C@H]2CN1C(=O)c1ccccc1,6.89%,–
C[C@@H]1CC2=C(C(=O)OC(C)(C)O2)[C@@H](C2CC2)O1,0.29%,–
CCOC(=O)c1cc2cc(OC)ccc2n1C1CCN(C)CC1,-23.1%,–
O=C(NCCN1CCOCC1)C1CCN(S(=O)(=O)c2ccccc2)CC1,9.12%,–

Compound,"activity, negative = toxicity",Potency
OCCC#Cc1ccc(N2C(c3ccsc3)=Cc3ccc(F)cc3C2c2c[nH]c3ccccc23)cc1 (centres undefined),–,25.9 µM (active)
CCC(C(=O)OCC(=O)Nc1ccccc1-c1ccccc1)c1ccccc1 (centres undefined),3.86%,–
CC[C@@H]1CC2=C(C(=O)OC(C)(C)O2)[C@@H](CC)O1,-0.785%,–
CCOC(=O)C1CCCN(C(=O)c2cccc3ccccc23)CC1 (centres undefined),4.57%,–
O=C(COC(=O)c1ccccc1C(=O)N1CCN(c2ccccc2)CC1)NCc1ccccc1,-1.4%,–
Fc1ccc(NC(=S)N2CCc3[nH]c4ccccc4c3C2)cc1,0.972%,–
O=C(NCCCN1CCOCC1)c1cn(-c2ccccc2)nc1-c1ccc(F)cc1,2.98%,–
Cc1ccc(S(=O)(=O)N2CC[C@H]3[C@@H](C2)C(=O)C[C@@H](c2ccccc2)N3S(=O)(=O)c2ccc(C)cc2)cc1,0.768%,–
COc1cccc(/C=N\NC(=O)C2=NNC(=O)C2C)c1O (centres undefined),–,25.9 µM (active)
C[C@H]1CN([C@@H](C)CO)C(=O)c2cc(Br)cnc2O[C@H]1CN(C)S(=O)(=O)c1cccs1,-9.18%,–
CCc1nc2c(OCCOc3ccc(F)cc3)cccn2c1N(C)C(=O)c1ccccc1F,-5.69%,–
C[N+](C)(C)CCNC(=O)c1c[nH]c2ccccc12,7.44%,–
OC[C@@H]1CN(Cc2ccc(F)cc2)C[C@H](n2cnc3c(NC4CCCC4)ncnc32)O1,16.5%,–
Cn1c(=O)c([N+](=O)[O-])c(Oc2ccccc2)c2ccccc21,–,23.1 µM (active)
Cc1ccc(-c2csc(NC3OC(=O)c4ccccc43)n2)cc1 (centres undefined),–,11.6 µM (active)
CCCCC[C@H](C)N1C[C@@H](COCc2ccccc2)Oc2cc(N3CCC[C@@H]3CO)ccc2S1(=O)=O,6.19%,–
Cn1c(=O)[nH]c(=O)c2c1[nH]c(=S)n2Cc1ccccc1,3.8%,–
Cc1ccc(C(=O)NC(C)C(c2cccs2)N2CCOCC2)cc1C (centres undefined),-21.6%,–
CCOC(=O)C1CCCN(C(=O)c2cc(-c3cccs3)oc2C)CC1 (centres undefined),-12.7%,–
O=C(c1ccccc1)N1CCN(c2cc(-c3ccccc3)nc3cc(-c4cccc(Cl)c4)nn23)CC1,8.08%,–

Compound,"activity, negative = toxicity",Potency
Cc1cc(=O)c2ccc(NC(=O)c3ccccc3)cc2[nH]1,21.6%,–
CCOC(=O)/C(=N\Nc1cc(Cl)ccc1Cl)N1CCN(C)CC1,–,20.6 µM (active)
CCOC(=O)C1CCN(c2c(Nc3cc(C)cc(C)c3)c(=O)c2=O)CC1,–,4.61 µM (active)
CC(=O)Oc1ccc2c(c1)C(=O)c1ccccc1C2=O,7.51%,–
CC(=O)C[C@@H]1OC[C@H](CO)N1S(=O)(=O)c1ccc(C)cc1,22.6%,–
COc1cc(/C=N/NC(=O)c2cc(-c3ccccc3C)nc3ccccc23)cc(OC)c1O,-16.2%,–
CC1(C(=O)NS(=O)(=O)C2CC2)CCCN(C(=O)CSc2ccccc2)C1 (centres undefined),7.52%,–
COc1ccc(C(C)C)cc1-c1ccc2nncn2c1,3.86%,–
Oc1ccccc1N1CCN(C(=S)NCc2ccccc2)CC1,-18.5%,–
CC(C)CNC(=O)C1(C)CCCN1C(=O)CSc1ccccc1 (centres undefined),0.548%,–
COc1ccc(-n2nc3c(N4CCC(C(=O)NCc5ccccc5)CC4)nnc(C)c3c2C)cc1,-28.5%,–
CCOC(=O)C1CCCN(C(=O)/C=C/c2ccc(OC)cc2)C1 (centres undefined),-3.51%,–
COCc1cccc(-c2csc(C(O)c3ccc(F)cc3)n2)c1 (centres undefined),-25.4%,–
COc1ccc(CNC2CCCCC2)cc1,-1.73%,–
N#CCSc1ccccc1NC(=O)CN1C(=O)NC(CCc2ccccc2)C1=O (centres undefined),-0.729%,–
CCOC(=O)c1c(C)[nH]c(C)c1C(=O)COC(=O)/C=C/c1cccc([N+](=O)[O-])c1,-1.39%,–
CN1OC[C@@H]2CN(S(=O)(=O)c3cccc(C(F)(F)F)c3)[C@H](c3ccc(-c4cc5ccccc5o4)cc3)C[C@@H]21,1.74%,–
C=CCNc1cnn(-c2ccc(C)cc2)c(=O)c1Cl,5.14% [at 9.24 µM],–
CC1(C(=O)Nc2cccc3cccnc23)CCN1C(=O)CCC1CCCC1 (centres undefined),-9.67%,–
